The values below come from PubChem BioAssay (NCI).

Test systems include T-47D breast; BT-549 breast; MDA-MB-435 melanoma; SW-620 colon; MCF7 breast; HCT-116 colon; HCC-2998 colon; KM12 colon.
Common to all, as to experiment: NCI-60 one-dose screen, 48 h (100 = growth as untreated, 0 = no growth, -100 = all killed)
Holding throughout (conditions): 10 µM unless noted

SMILES strings stand for the structures. About 83,000 compounds went through this panel and 20% of them were active in at least one assay; those are over-represented in the sample as a whole.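 Cell lines were cultured in 96-well plates, exposed to a single compound concentration, and assessed for percent growth 48 hours later.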 Values without a mark were called inactive. Calls of active or inactive are those of the source. The calls were made as follows: active = growth percent below 10; inactive = the rest.

Consider `CC(C)=CCC[C@](C)(O)C1CC[C@]2(C)[C@@H]1CC[C@@H]1[C@@]3(C)CC/C(=N\OCCC#N)C(C)(C)[C@@H]3CC[C@]12C` (stereo partly drawn), for which the growth was 52.6% in the experiment with T-47D breast; 102% in the experiment on BT-549 breast; 87.7% in the experiment on MDA-MB-435 melanoma; 78.8% in the experiment on SW-620 colon; 63.2% in the experiment on MCF7 breast; 66.2% in the experiment on HCT-116 colon. Also, the growth in the experiment with HCC-2998 colon is 84.5%; in the experiment with KM12 colon it was 84.7%.
On to `CNC(=O)c1cc(Oc2cccc3nc(NC(=O)Nc4ccc(F)cc4F)ccc23)ccn1`, for which the growth is 21% with T-47D breast; 45.5% with BT-549 breast; 32.6% in the experiment on MDA-MB-435 melanoma; 59.7% in the experiment with SW-620 colon; 37.8% with MCF7 breast; -33.1% (active) with HCT-116 colon. The growth in the experiment on HCC-2998 colon is 70.2%; with KM12 colon it was 57.7%.
In the case of `Cc1cc(C(=O)Nc2cc(Nc3ncccc3-c3ncnc4nc[nH]c34)ccc2F)cc(C(C)(C)C#N)c1`, the growth was 47% with T-47D breast; 54.5% in the experiment on BT-549 breast; 33.2% in the experiment on MDA-MB-435 melanoma; 34.3% in the experiment on SW-620 colon; 62.4% in the experiment on MCF7 breast; 14.1% with HCT-116 colon. Moreover, the values for the growth in the experiment on HCC-2998 colon and with KM12 colon were 35.3% and 35.9%, respectively.
With `O=C1Nc2ccccc2/C1=C/c1cccn1CCCCCCn1c2ccccc2c(=O)c2ccccc21`, the growth with T-47D breast is -3% (active); in the experiment on BT-549 breast, 63.5%; in the experiment with MDA-MB-435 melanoma it was 96.7%; in the experiment with SW-620 colon, 102%; with MCF7 breast it was 1.03% (active); in the experiment with HCT-116 colon, 70.4%. Further, the growth is 42.8% in the experiment on HCC-2998 colon and 12.8% with KM12 colon.
On to `COc1cc2c(cc1-c1c(C)noc1C)ncc1nc(C3CCOCC3)n(C3CCC(OC(F)F)CC3)c12` (stereo not drawn), for which the growth in the experiment with T-47D breast is 11.3%; in the experiment with BT-549 breast, 77.1%; with MDA-MB-435 melanoma, 48.9%; in the experiment on SW-620 colon, 76.3%; in the experiment with MCF7 breast, 18.5%; in the experiment with HCT-116 colon it was 66.1%. For the same molecule, the growth with HCC-2998 colon is 56.5%; in the experiment on KM12 colon it was 44.3%.
Consider `Oc1ccc(C2OCCO2)c2cccnc12`, for which the growth in the experiment on T-47D breast is 26.2%; in the experiment on BT-549 breast it was 64.2%; in the experiment with MDA-MB-435 melanoma, 49.4%; with SW-620 colon, 22.3%; in the experiment with MCF7 breast it was 7.84% (active); in the experiment with HCT-116 colon, 8.85% (active). Further, the growth was 96.6% with HCC-2998 colon and 72.4% in the experiment with KM12 colon.
On to `CC(C)(C)CC(C)(C)Nc1c(-c2c(O)c3ccccc3oc2=O)nc2sccn12`, for which the growth in the experiment with T-47D breast was 84.8%; in the experiment on BT-549 breast it was 111%; in the experiment on MDA-MB-435 melanoma it was 104%; in the experiment with SW-620 colon, 96.9%; in the experiment on MCF7 breast, 91.7%; in the experiment on HCT-116 colon, 98.2%. Also, the results for the growth with HCC-2998 colon and in the experiment on KM12 colon were 98.5% and 107%, respectively.
For `CC(C)(C)[C@H](OCc1cn([C@H]2C[C@@H](O)[C@@H](CO)O2)c(=O)[nH]c1=O)c1ccc(C#Cc2ccccc2)cc1[N+](=O)[O-]`, the growth in the experiment with T-47D breast is 53.6%; in the experiment on BT-549 breast, 27.6%; in the experiment on MDA-MB-435 melanoma, 92.6%; with SW-620 colon, 101%; in the experiment on MCF7 breast, 3.01% (active); in the experiment with HCT-116 colon, 32.3%. Moreover, the growth in the experiment with HCC-2998 colon is 87.1%; in the experiment with KM12 colon, 84.9%.
`N#C/C(=N\Nc1ccccc1)C(=O)Nc1cc(-c2ccccc2)nn1-c1ccccc1`: the growth is 9.7% (active) in the experiment with T-47D breast; 16.2% with BT-549 breast; 30.3% with MDA-MB-435 melanoma; 20.2% with SW-620 colon; 16.4% in the experiment on MCF7 breast; 16.1% in the experiment on HCT-116 colon. Also, the growth with HCC-2998 colon is 40.7%; in the experiment on KM12 colon, 36.8%.
As for `COc1ccc(CNc2c3ccccc3nc3ccccc23)cc1OC`, the growth in the experiment with T-47D breast is 25.8%; in the experiment with BT-549 breast it was 42.1%; in the experiment with MDA-MB-435 melanoma, 29.4%; in the experiment with SW-620 colon, 16%; in the experiment with MCF7 breast it was 0.674% (active); in the experiment with HCT-116 colon, 12.2%. Moreover, the values for the growth in the experiment with HCC-2998 colon and with KM12 colon were 30.1% and 31.6%, respectively.
Take `CCOC(=O)CC1C(CNC(=O)NC)OC(n2cnc3c(NC(=O)Nc4ccccc4)ncnc32)C1O[Si](C)(C)C(C)(C)C` (stereo not drawn): the growth was 27.1% in the experiment with T-47D breast; 81.6% in the experiment on BT-549 breast; 53.6% with MDA-MB-435 melanoma; 71.2% in the experiment with SW-620 colon; 18.1% with MCF7 breast; 16.7% with HCT-116 colon. In addition, the growth with HCC-2998 colon is 61.8%; with KM12 colon, 43.4%.
In the case of `Cc1cc(=O)oc2cc(Oc3nc(-c4ccccc4)cn4c(-c5ccccc5)cnc34)ccc12`, the growth is 38.5% in the experiment with T-47D breast; 82.6% in the experiment on BT-549 breast; 72.1% with MDA-MB-435 melanoma; 88.3% in the experiment with SW-620 colon; 50.5% with MCF7 breast; 39.3% in the experiment on HCT-116 colon. Besides, the values for the growth in the experiment on HCC-2998 colon and with KM12 colon were 81% and 75.5%, respectively.
Consider `CC(=O)[C@H]1CC[C@]2(C)[C@@H]1CC[C@@H]1[C@@]3(C)C/C(=C/c4cccnc4)C(=O)C(C)(C)[C@@H]3CC[C@]12C`, for which the growth with T-47D breast was 13.6%; in the experiment on BT-549 breast, 50.6%; with MDA-MB-435 melanoma it was 75.1%; with SW-620 colon, 61.9%; in the experiment on MCF7 breast, 34.8%; with HCT-116 colon, 33.2%. In addition, the growth in the experiment on HCC-2998 colon was 99.9%; in the experiment on KM12 colon it was 49.1%.
Consider `C#C[C@]1(O)CC[C@H]2[C@@H]3CC=C4c5sc(-c6cccc(C)c6)nc5CC[C@]4(C)[C@H]3CC[C@@]21C`, for which the growth is 78.6% in the experiment on T-47D breast; 71.5% in the experiment on BT-549 breast; 82.8% in the experiment with MDA-MB-435 melanoma; 84.8% in the experiment on SW-620 colon; 34.9% with MCF7 breast; 68.2% in the experiment with HCT-116 colon. Also, the growth with HCC-2998 colon is 72.5%; in the experiment with KM12 colon it was 54.3%.
For the molecule `CO[C@]12C=C/C(=C(/C(=O)OCc3cccnc3)C(=O)CCCCCCCC[C@]3(OC)C=C/C(=C(/C(=O)OCc4cccnc4)C(=O)CCCCCCCC1)O3)O2`, the growth was -17.2% (active) in the experiment on T-47D breast; -67.8% (active) with BT-549 breast; -42.4% (active) in the experiment on MDA-MB-435 melanoma; -33.3% (active) in the experiment with SW-620 colon; -56.3% (active) with MCF7 breast; -86% (active) in the experiment on HCT-116 colon. In addition, the growth in the experiment with HCC-2998 colon is -90.6% (active); with KM12 colon it was -86.5% (active).
In the case of `Cc1ccccc1NC(=O)c1sc2nc3c(cc2c1N)CCCC3`, the growth in the experiment on T-47D breast was 29.6%; in the experiment with BT-549 breast it was 63.5%; in the experiment on MDA-MB-435 melanoma, -18.4% (active); with SW-620 colon, 19.2%; in the experiment with MCF7 breast it was 13.3%; in the experiment with HCT-116 colon, 29%. Further, the growth in the experiment on HCC-2998 colon is 64.8%; with KM12 colon, 25.2%.
